Here are results for 40 compounds from the supplement of paper PMC8975748.

Counter-ions that a name gives are not always drawn.

This test has as its system Saccharomyces cerevisiae BY4741 SeMeCo community. As to the kind of experiment: z-score of subpopulation abundance vs DMSO median, subpopulation auxotrophic for HLM; higher = larger share of this subpopulation than in DMSO controls. The following applies: 10 µM; 24 h; SM minimal medium; subpopulation (auxotrophy): HLM. How it is done:
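Fluorescent four-plasmid SeMeCo (self-establishing metabolically cooperating S. cerevisiae BY4741 community; plasmids pH-mRuby2, pL-mWasabi, pU-eCFP, pM-TagRFP657) was grown 24 h in minimal SM medium with each Selleck FDA-approved drug at 10 µM in 384-well plates. Cells were fixed and imaged by high-content confocal microscopy. For each auxotrophic subpopulation (and the prototroph), a z-score gives the deviation from the DMSO vehicle-control population median.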
For the compound `Nc1cc(C(Cl)=C(Cl)Cl)c(S(N)(=O)=O)cc1S(N)(=O)=O` [Clorsulon], the “z-score of subpopulation abundance” value stood at 0.02.
For the compound `Clc1ccccc1C(c1ccccc1)(c1ccccc1)n1ccnc1` [Clotrimazole], the “z-score of subpopulation abundance” value turned out to be 15.2.
For `CC(=O)OCC(CCn1cnc2cnc(N)nc21)COC(C)=O` [Famciclovir] the value was 1.57; for `CC(=O)Oc1ccccc1C(=O)O` [Aspirin], 0.21.
For `O=C(c1ccccc1)c1ccc2n1CCC2C(=O)O` (stereo not given) [Ketorolac] the value was -0.11; for `C#CCN[C@@H]1CCc2ccccc21` [Rasagiline Mesylate], -0.04; for `CC[C@@]1(O)C(=O)OCc2c1cc1n(c2=O)Cc2cc3cc(O)ccc3nc2-1` [(S)-10-Hydroxycamptothecin], 0.07.
For `CC1(C)S[C@@H]2[C@H](NC(=O)[C@H](C(=O)O)c3ccsc3)C(=O)N2[C@H]1C(=O)O` [Ticarcillin sodium] the value was 1.43.
Consider `OC(CCN1CCCCC1)(c1ccccc1)C1CCCCC1` (stereo not given) [Trihexyphenidyl hydrochloride], for which the “z-score of subpopulation abundance” value came to 0.68.
For `O=C(Cn1ccnc1[N+](=O)[O-])NCc1ccccc1` [Benznidazole] the value was -0.65.
For `Cc1ncc([N+](=O)[O-])n1CCOC(=O)c1ccccc1` [Metronidazole Benzoate] the value was -0.79; for `CCN(CC)C(=O)[C@@]1(c2ccccc2)C[C@H]1CN` [Levomilnacipran Hydrochloride], -1.07.
For `O=S1(=O)CCN(CN2CCS(=O)(=O)NC2)CN1` [Taurolidine] the value was -0.64.
Take `C[N+]1(C)CCC(OC(=O)C(O)(c2ccccc2)C2CCCC2)C1` (stereo not given) [Glycopyrrolate]: the “z-score of subpopulation abundance” value was found to be 0.17.
For `CCOC(=O)c1ccc(N)cc1` [Benzocaine] the value was -0.02; for `C[C@](N)(Cc1ccc(O)c(O)c1)C(=O)O` [Methyldopa], -0.36; for `CCC(=O)Oc1ccc2c(c1)CCC1C2CCC2(C)C(OC(=O)CC)CCC12` (stereo not drawn) [Estradiol dipropionate(17-Beta-Estradiol-3,17-Dipropionate)], -0.83.
In the case of `CCCCN1CCCCC1C(=O)Nc1c(C)cccc1C` (stereo not given) [Bupivacaine HCl], the “z-score of subpopulation abundance” value stood at 0.32.
For `Cc1c(C(N)=O)cc([N+](=O)[O-])cc1[N+](=O)[O-]` [Dinitolmide] the value was -0.3.
For `COC(=O)Nc1nc2cc(C(=O)c3ccccc3)ccc2[nH]1` [Mebendazole] the value was 1.83; for `Cc1cc(-c2ccc(/N=N/c3ccc4c(S(=O)(=O)O)cc(S(=O)(=O)O)c(N)c4c3O)c(C)c2)ccc1/N=N/c1ccc2c(S(=O)(=O)O)cc(S(=O)(=O)O)c(N)c2c1O` [Evans Blue], -2.86.
For `CC[C@H](C)C[C@H](C)CCCCCCCCC(=O)N[C@H]1C[C@@H](O)[C@@H](NCCN)NC(=O)[C@@H]2[C@@H](O)CCN2C(=O)[C@H]([C@H](O)CCN)NC(=O)[C@H]([C@H](O)[C@@H](O)c2ccc(O)cc2)NC(=O)[C@@H]2C[C@@H](O)CN2C(=O)[C@H]([C@@H](C)O)NC1=O` [Caspofungin Acetate] the value was 45.5; for `CN(CCN1CCC(OC(=O)Nc2ccccc2-c2ccccc2)CC1)C(=O)c1ccc(CN2CCC(C(N)=O)CC2)cc1` [Revefenacin], -0.49; for `Cc1nc(Nc2ccc(F)cc2)nc(N2CCc3ccccc3C2C)c1C` (stereo not given) [Revaprazan Hydrochloride], -0.32.
As for `CCCCCc1ccc(C)cc1O` [Amylmetacresol], the “z-score of subpopulation abundance” value is 0.52.
With `C[C@]12CC[C@@H]3c4ccc(OS(=O)(=O)O)cc4CC[C@H]3[C@@H]1CCC2=O` [Estropipate], the “z-score of subpopulation abundance” value was -0.64.
For `CN1C(C(=O)Nc2ccccn2)=C(O)c2ccccc2S1(=O)=O` [Piroxicam] the value was -0.68; for `CC[N+](C)(C)c1cccc(O)c1` [Edrophonium chloride], -0.47; for `CO/N=C(\C(=O)N[C@@H]1C(=O)N2C(C(=O)O)=C(CSc3nc(C)c(CC(=O)O)s3)CS[C@H]12)c1csc(N)n1` [Cefodizime Sodium], -1.07.
For `O=C(O[C@H]1CN2CCC1CC2)N1CCc2ccccc2[C@@H]1c1ccccc1` [Solifenacin succinate], the “z-score of subpopulation abundance” value turned out to be 0.25.
For `O=C1C(N(CO)C(=O)NCO)N(CO)C(=O)N1CO` (stereo not given) [Diazolidinyl urea] the value was -0.27; for `Cc1ccc(S(=O)(=O)NC(=O)NN2CC3CCCC3C2)cc1` (stereo not given) [Gliclazide], -0.16.
For `OCc1ccc(Cl)cc1Cl` [2,4-dichlorobenzyl alcohol] the value was 0.03; for `CCCSc1ccc2[nH]c(NC(=O)OC)nc2c1` [Albendazole], 0.74.
`C[C@@H](O)[C@H]1C(=O)N2C(C(=O)O)=C(S[C@@H]3CN[C@H](C(=O)N(C)C)C3)[C@H](C)[C@H]12` [Meropenem Trihydrate]: the “z-score of subpopulation abundance” value came to 0.4.
On to `OCCN1CCN(CCCN2c3ccccc3Sc3ccc(Cl)cc32)CC1` [Perphenazine], for which the “z-score of subpopulation abundance” value was 0.
For the compound `CN1CCN(CCCN2c3ccccc3Sc3ccc(C(F)(F)F)cc32)CC1` [Trifluoperazine 2HCl], the “z-score of subpopulation abundance” value was -0.79.
For `COCCCN1CCC(NC(=O)c2cc(Cl)c(N)c3c2OCC3)CC1` [Prucalopride Succinate] the value was 1.1; for `COC(=O)Nc1nc2cc(Sc3ccccc3)ccc2[nH]1` [Fenbendazole], -0.31; for `CC(=O)NC[C@H]1CN(c2ccc(N3CCOCC3)c(F)c2)C(=O)O1` [Linezolid], -0.75.
